# Source: PubChem BioAssay
# Several values for one entry are separate records, joined by “and”; a condition that tells them apart may be missing. Equal entries are not always repeated. Activity calls are given as the source filed them. Cut-off read from the data, not from the text of the source, unless noted: active = inhibition above about 80%; inactive = the rest.
# Legend:
# [1] = growth inhibition, single agents and combos, CRL2098, cell-based, BGB or cisplatin IC20 combos, synergistic combos for chromothripsis tumors (AID 1671454); conditions: CRL2098 osteosarcoma cells, drug combinations, stronger effect = higher value;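 note: cells exposed for 96 h before readout; 0% = vehicle DMSO and 100% = killing by high DMSO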
# [2] = growth inhibition, single agents and combos, HD-MB03, cell-based, BGB or cisplatin IC20 combos, synergistic combos for chromothripsis tumors (AID 1671455; in the data active = inhibition above about 83%;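 note: 0% = vehicle DMSO and 100% = high DMSO as cytotoxic control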); conditions: HD-MB03 medulloblastoma cells, stronger effect = higher value
# [3] = growth inhibition, single agents and combos, UWB1.289, cell-based, BGB or cisplatin combos, synergistic combos for chromothripsis tumors (AID 1671456); conditions: UWB1.289 ovarian carcinoma cells, stronger effect = higher value;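 note: cells exposed to compound for four days; 0% = vehicle DMSO and 100% = killing by high DMSO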
# [4] = growth inhibition, single agents and combos, LFS_MB_2R, cell-based, cisplatin combos, synergistic combos for chromothripsis tumors (AID 1671457); conditions: LFS_MB_2R medulloblastoma cells, stronger effect = higher value;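 note: cells exposed to compound for four days before readout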
# [5] = growth inhibition, MDA-MB-436, cell-based, BGB or cisplatin combos, synergistic combos for chromothripsis tumors (AID 1671458; call rule not given here;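 note: cells exposed for 96 hours; 0% = vehicle DMSO and 100% = killing by high DMSO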); conditions: MDA-MB-436 breast carcinoma growth inhibition, drug combinations, stronger effect = higher value
# [6] = UWB1.289_BRCA1 ovarian cancer growth, cell-based, BGB or cisplatin combinations (AID 1671459); conditions: UWB1.289 BRCA1 ovarian carcinoma, drug combinations, stronger effect = higher value
# [7] = drug combination toxicity in non-malignant astrocytes – cell-based, BGB or cisplatin IC20 combos, cytotoxicity control for chromothriptic childhood tumor combination screen (AID 1671460); conditions: Human astrocytes, viability inhibition, drug combinations, at 0.5 µM, stronger effect = higher value;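 note: cells exposed to compounds for 96 hours before viability readout; 0% = vehicle and 100% = killing control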
# [8] = BT084 cell growth, single and combined drugs, ICGC_MB145, cisplatin and BGB IC40 combos (AID 1671461); conditions: BT084 medulloblastoma cells, drug combinations, stronger effect = higher value;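 note: cells exposed to drugs for 96 hours; 0% = vehicle DMSO and 100% = high DMSO full killing control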
# [9] = RCMB18 cell growth, single agent and combined, cisplatin and BGB IC40 combos (AID 1671462); conditions: RCMB18 medulloblastoma cells, stronger effect = higher value;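 note: cells exposed to compound for four days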
# [10] = CRL1545 cell growth, single agent and combined, cisplatin and BGB IC20 combos (AID 1671464); conditions: CRL1545 osteosarcoma cells, stronger effect = higher value;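 note: cells exposed to compound for 96 hours before readout; 0% = vehicle DMSO and 100% = high DMSO killing control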
# [11] = growth inhibition, single agent or in combination, cell-based, chromothripsis tumors, cisplatin or BGB combos (AID 1671449); conditions: LFS_MB_P medulloblastoma cells;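 note: cells exposed for 96 hours; 0% = vehicle DMSO and 100% = killing by high DMSO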
# [12] = growth inhibition, single agent and combos, cell-based, chromothripsis tumors, cisplatin or BGB combos (AID 1671450); conditions: HDN33 neuroblastoma cells, stronger effect = higher value;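 note: cells exposed to compound for four days; 0% = vehicle DMSO and 100% = cell killing by high DMSO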
# [13] = growth inhibition, single agents and combos, ICB984, cell-based, cisplatin or BGB combos, synergistic combos for chromothripsis tumors (AID 1671451; call rule not given here;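 note: cells exposed for 96 hours before readout; 0% = vehicle DMSO and 100% = killing by high DMSO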); conditions: ICB984 medulloblastoma cells, drug combinations, stronger effect = higher value
# [14] = growth inhibition, single agents and combos, LFS_MB_1R, cell-based, cisplatin or BGB combos, synergistic combos for chromothripsis tumors (AID 1671452); conditions: LFS_MB_1R medulloblastoma cells, stronger effect = higher value;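 note: cells exposed for 96 hours before readout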
# [15] = growth inhibition, single agents and combos, HTB85, cell-based, BGB or cisplatin IC20 combos, synergistic combos for chromothripsis tumors (AID 1671453); conditions: HTB85 osteosarcoma cells, drug combinations, stronger effect = higher value;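 note: cells exposed for 96 hours before readout; 0% = vehicle DMSO and 100% = high DMSO killing control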
# [16] = measured here: combination with BGB at IC20, at 0.5 µM
# [17] = measured here: combination with cisplatin at IC20, at 0.5 µM
# [18] = measured here: combo with BGB at IC20, at 0.5 µM
# [19] = measured here: combo with cisplatin at IC20, at 0.5 µM
# [20] = measured here: inhibition with BGB combination, at 0.05 µM
# [21] = measured here: inhibition with cisplatin combination, at 0.05 µM
# [22] = measured here: combination with cisplatin, at 0.5 µM
# [23] = measured here: combination with cisplatin, at 5 µM
# [24] = measured here: BGB combination, at 0.5 µM
# [25] = measured here: BGB combination, at 5 µM
# [26] = measured here: cisplatin combination, at 0.5 µM
# [27] = measured here: cisplatin combination, at 5 µM
# [28] = BGB combination, concentration series, at 5 µM
# [29] = cisplatin combination, concentration series, at 5 µM
# [30] = measured here: combo with BGB IC20
# [31] = measured here: combo with cisplatin IC20
# [32] = cisplatin combination, at 0.5 µM
# [33] = measured here: BGB IC40 combination 0.05 uM, at 0.05 µM
# [34] = measured here: BGB IC40 combination, at 0.05 µM
# [35] = measured here: with BGB IC20 combination, at 0.5 µM
# [36] = measured here: with cisplatin IC20 combination, at 0.5 µM
# [37] = measured here: combination with BGB IC40, at 0.05 µM
smiles,measurement,setting,value
CN(C)CCNC(=O)c1cccn2c(=O)c3cc4ccccc4cc3nc12,inhibition,[1]; at 0.5 µM,2.28% (inactive) and -30.7% (inactive)
same,inhibition,[1]; [16],-26.7% and 2.29%
same,inhibition,[1]; [17],7.69% and -23.9%
same,inhibition,[2]; at 0.5 µM,0.57% (inactive) and 18.1% (inactive)
same,inhibition,[2]; [18],5% and 20.5%
same,inhibition,[2]; [19],-3.84% and 18.8%
same,inhibition,[3]; at 0.5 µM,10.9% (inactive) and 15.8% (inactive)
same,inhibition,[3]; [20],-15.6% and -22%
same,inhibition,[3]; [21],-3.25% and -14.4%
same,inhibition,[4]; at 0.5 µM,-28.9% (inactive) and -23.7% (inactive)
same,inhibition,[4]; [22],-34.7% and -23.8%
same,inhibition,[4]; [23],-8.3% and 23.4%
same,inhibition,[5]; at 0.5 µM,-19.8% (inactive) and -0.82% (inactive)
same,inhibition,[5]; [24],-29.6% and -21.4%
same,inhibition,[5]; [25],5.41% and 28.4%
same,inhibition,[5]; [26],-39.6% and -3.6%
same,inhibition,[5]; [27],-6.72% and 54.3%
same,inhibition,[6]; [28],35.7% and 58.1%
same,inhibition,[6]; at 0.5 µM,9.64% (inactive) and 20.1% (inactive)
same,inhibition,[6]; [29],60% and 77.2%
same,inhibition,[7],16.8% (inactive) and 32.4% (inactive)
same,inhibition,[7]; [30],18.7% and 31.3%
same,inhibition,[7]; [31],0.257% and 17.6%
same,inhibition,[8]; at 0.5 µM,-10% (inactive) and -13.6% (inactive)
same,inhibition,[8]; [32],-8.31% and -7.28%
same,inhibition,"[8]; cisplatin combination, at 5 µM",-110% and 45.2%
same,inhibition,[8]; [33],-36.7% and -32.1%
same,inhibition,"[8]; single agent, at 5 µM",-53.7% and -33.8%
same,inhibition,[9]; at 0.5 µM,-4.43% (inactive) and -8.03% (inactive)
same,inhibition,"[9]; cisplatin combo, at 5 µM",24.5% and 56.4%
same,inhibition,[9]; [34],-9.99% and -6.24%
same,inhibition,[9]; [22],-30.6% and 30.2%
same,inhibition,"[9]; single agent, at 5 µM",-2.75% and -32%
same,inhibition,[10]; at 0.5 µM,6.65% (inactive) and -6.99% (inactive)
same,inhibition,[10]; [35],19.7% and -21.2%
same,inhibition,[10]; [36],-1.47% and 0.101%
same,inhibition,"[10]; single agent, at 0.05 µM",-9.51% and -11.2%
same,inhibition,"[10]; single agent, at 5 µM",37.2% and 93.5%
O=C(CCSc1nc2ccccc2c(=O)[nH]1)NC1CCC(c2nnc(-c3ccccc3)o2)CC1 (stereo unspecified),inhibition,"[11]; at 0.5 µM, stronger effect = higher value",-18.8% (inactive)
same,inhibition,"[11]; measured here: combination with BGB IC20, at 0.005 µM",-14.4%
same,inhibition,"[11]; measured here: combination with BGB IC40, at 0.005 µM",-25.3%
same,inhibition,[11]; [37],-55.5%
same,inhibition,"[11]; measured here: combination with cisplatin, at 0.5 µM, stronger effect = higher value",-16.2%
same,inhibition,"[11]; measured here: combination with cisplatin, at 5 µM, stronger effect = higher value",-49.7%
same,inhibition,"[12]; BGB combo, at 5 µM",11.8%
same,inhibition,[12]; at 0.5 µM,16.1% (inactive)
same,inhibition,"[12]; cisplatin combo, at 5 µM",29.6%
same,inhibition,[12]; [35],8.27%
same,inhibition,[12]; [36],21.3%
same,inhibition,"[12]; single agent, at 5 µM",32.4%
same,inhibition,"[13]; BGB IC20 combo, at 0.005 µM",-2.22%
same,inhibition,"[13]; BGB IC40 combo, at 0.005 µM",-49.4%
same,inhibition,"[13]; BGB IC40 combo, at 0.05 µM",-27.2%
same,inhibition,[13]; at 0.5 µM,-25.5% (inactive)
same,inhibition,"[13]; cisplatin combo, at 0.05 µM",-31.8%
same,inhibition,"[13]; cisplatin combo, at 0.5 µM",-22.3%
same,inhibition,"[13]; cisplatin combo, at 5 µM",-10.9%
same,inhibition,"[13]; measured here: 5 uM single agent, at 5 µM",-18.3%
same,inhibition,[14]; at 0.5 µM,-14.6% (inactive)
same,inhibition,[14]; [37],6.03%
same,inhibition,[14]; [22],-5.82%
same,inhibition,[14]; [23],-21.2%
same,inhibition,[15]; at 0.5 µM,2.93% (inactive)
same,inhibition,"[15]; measured here: with BGB IC20, at 0.5 µM",-9.32%
same,inhibition,"[15]; measured here: with BGB IC20, at 5 µM",-14.4%
same,inhibition,"[15]; measured here: with cisplatin IC20, at 0.5 µM",5.46%
same,inhibition,"[15]; measured here: with cisplatin IC20, at 5 µM",-13.6%
same,inhibition,"[15]; single agent, at 5 µM",0.754%
same,inhibition,[1]; at 0.5 µM,-30.9% (inactive)
same,inhibition,[1]; [16],-25.3%
same,inhibition,[1]; [17],-55.1%
same,inhibition,[2]; at 0.5 µM,5.94% (inactive)
same,inhibition,[2]; [18],-6.25%
same,inhibition,[2]; [19],23%
same,inhibition,[3]; at 0.5 µM,10.2% (inactive)
same,inhibition,[3]; [20],-3.32%
same,inhibition,[3]; [21],13%
same,inhibition,[4]; at 0.5 µM,-3.45% (inactive)
same,inhibition,[4]; [22],-13.5%
same,inhibition,[4]; [23],-4.17%
same,inhibition,[5]; at 0.5 µM,4.84% (inactive)
same,inhibition,[5]; [24],-2.01%
same,inhibition,[5]; [25],-13.2%
same,inhibition,[5]; [26],5.45%
same,inhibition,[5]; [27],-2.11%
same,inhibition,[6]; [28],9.22%
same,inhibition,[6]; at 0.5 µM,8.17% (inactive)
same,inhibition,[6]; [29],-16.8%
same,inhibition,[7],41.8% (inactive)
same,inhibition,[7]; [30],31.3%
same,inhibition,[7]; [31],43.3%
same,inhibition,[8]; at 0.5 µM,-6.61% (inactive)
same,inhibition,[8]; [32],-27.5%
same,inhibition,"[8]; cisplatin combination, at 5 µM",2.51%
same,inhibition,[8]; [33],-56.9%
same,inhibition,"[8]; single agent, at 5 µM",-15.2%
same,inhibition,[9]; at 0.5 µM,-4.49% (inactive)
same,inhibition,"[9]; cisplatin combo, at 5 µM",16.1%
same,inhibition,[9]; [34],-6.16%
same,inhibition,[9]; [22],22.5%
same,inhibition,"[9]; single agent, at 5 µM",-14.1%
same,inhibition,[10]; at 0.5 µM,-21.1% (inactive)
same,inhibition,[10]; [35],-27%
same,inhibition,[10]; [36],-20%
same,inhibition,"[10]; single agent, at 0.05 µM",24.5%
same,inhibition,"[10]; single agent, at 5 µM",-45%
